Screens from PubChem.
Only some compounds are listed: those with a hit (about 21% of all), similar ones and a draw of the others.
Gal4-VP16 FLuc: VP16 counterscreen qHTS for inhibitors of ROR gamma transcriptional activity | Potency, µM (doses to about 53.6 µM), without a hit: top-dose activity, negative = inhibition, hits mostly inhibitors | Drosophila S2 Gal4-VP16 UAS-luciferase, luminescence, 20 h | 310,000 compounds, 3.5% hits | AID 2546, 2010;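 note: Gal4-VP16 expression switched on by copper sulfate through the metallothionein promoter; potency is the fitted concentration of half-maximal effect; nearly all actives have a fitted effect of over 50% in size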
DT40 TDP1 no CPT: qHTS for Inhibitors of human tyrosyl-DNA phosphodiesterase 1 (TDP1): qHTS in cells in absence of CPT; DT40 Tdp1-/- hTDP1 cells, no CPT, ATP luminescence, 48 h; Potency, µM (highest dose often 46.2 µM), for inactives: at the highest dose activity change, negative = growth inhibition, most hits filed as inhibitors; 420,000 compounds, 15% hits; AID 686978, 2013; note: potency is the fitted concentration of half-maximal effect; nearly all actives have a fitted effect of over 55% in size
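DT40 Tdp1-/-;hTDP1 cells, no CPT (DMSO vehicle only), 400 cells/well; compounds pin-transferred; ≥48 hr, 37 °C; CellTiter-Glo 30 min RT dark, luminescence read.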
IL1B secr inh: qHTS for Inhibitors of Inflammasome Signaling: IL-1-beta AlphaLISA Primary Screen | THP-1 LPS/ATP IL-1B secretion, AlphaLISA, 16 h; hits give low values | activity change, % at 57.5 µM | 360,000 compounds, 4.7% hits; in the data active = activity change below about -50%; inconclusive = mostly about -30% to -49%
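Secreted IL-1B measured by AlphaLISA bead assay after 16 h compound exposure of THP-1 cells; compounds (final up to 57.5 uM) added 1 h before LPS (250 ng/mL) and ATP (1.25 mM) stimulation; lower signal means less secretion.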
ELG1 repair inh: qHTS screen for small molecules that inhibit ELG1-dependent DNA repair in human embryonic kidney (HEK293T) cells expressing luciferase-tagged ELG1; HEK293T ELG1-luciferase reporter, luminescence, 16 h; DNA damage induced by 5-fluorouridine; Potency, µM (doses to about 46.1 µM), inactives show top-dose activity change, negative = inhibition, usual class: inhibitors; 330,000 compounds, 2.3% hits; AID 504467, 2011; note: potency is the fitted concentration of half-maximal effect; nearly all actives have a fitted effect of over 55% in size
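Luminescence from the luciferase reporter, measured 30 min after ONE-Glo reagent at room temperature, was the read-out. Beforehand, 2,000 cells per well were exposed for 16 hr at 37 °C to 5-fluorouridine together with compound or vehicle.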
RORgamma inh: qHTS for inhibitors of ROR gamma transcriptional activity | Drosophila S2 Gal4-RORgamma UAS-luciferase reporter, 20 h | 310,000 compounds, 5.4% hits | Potency, µM (highest dose often 53.6 µM), for the others: top-dose activity change, negative = inhibition, usual class: inhibitors | AID 2551, 2010 | Nuclear receptor ROR-gamma (Mus musculus), P51450; note: potency is the fitted concentration of half-maximal effect; nearly all actives have a fitted effect of over 60% in size
Target sequence (P51450 whole entry, looked up, the tested form may be a part): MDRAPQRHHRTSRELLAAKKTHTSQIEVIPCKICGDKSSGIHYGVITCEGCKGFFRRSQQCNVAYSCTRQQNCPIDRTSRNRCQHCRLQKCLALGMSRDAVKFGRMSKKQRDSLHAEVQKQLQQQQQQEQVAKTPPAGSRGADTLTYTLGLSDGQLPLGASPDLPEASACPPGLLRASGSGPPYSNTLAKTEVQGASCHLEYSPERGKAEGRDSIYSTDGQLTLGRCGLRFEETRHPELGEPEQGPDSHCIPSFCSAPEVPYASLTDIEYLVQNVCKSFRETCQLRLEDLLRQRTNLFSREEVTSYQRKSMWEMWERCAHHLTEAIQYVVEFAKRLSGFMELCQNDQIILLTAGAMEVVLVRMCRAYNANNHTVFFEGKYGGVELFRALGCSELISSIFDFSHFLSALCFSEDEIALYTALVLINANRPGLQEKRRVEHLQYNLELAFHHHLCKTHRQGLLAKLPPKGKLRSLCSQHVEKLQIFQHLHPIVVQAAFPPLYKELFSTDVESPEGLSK
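ROR gamma transcriptional activity was tracked as Gal4-UAS luciferase output in stably transfected Drosophila Schneider cells, with compound added 1 hr before 700 uM copper sulfate induction and a 20 hr ambient-temperature incubation.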
TDP1 cell CPT: qHTS for Inhibitors of human tyrosyl-DNA phosphodiesterase 1 (TDP1): qHTS in cells in presence of CPT | 420,000 compounds, 12% hits | chicken DT40 Tdp1-/-;hTDP1 cells + 20 nM CPT, ATP luminescence, 48 h | AID 686979, 2013 | Potency, µM (highest dose often 46.2 µM), without a hit: at the top dose activity change, negative = growth inhibition, most hits filed as inhibitors; note: potency is the fitted concentration of half-maximal effect; nearly all actives have a fitted effect of over 55% in size
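Chicken DT40 Tdp1-/- cells stably complemented with human TDP1 were seeded at 400 cells/well in medium containing 20 nM camptothecin, exposed to pin-transferred compounds, and grown at 37 °C for at least 48 hr. Viability was read as ATP luminescence.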
The depositor's hits bear a star; ? = inconclusive; . = not tested or not shown; [ ] = remark or other dose. Unless noted, calls come from the whole dose curve; as a rule, active = well fitted curve in the direction sought with a large enough effect; inconclusive = small, poorly fitted or top-dose-only effect, or another doubt; inactive = no such curve, though single readings can be large; an effect the other way counts as inactive or inconclusive. % is set by controls: 0 for no effect and ±100 for the full control effect.

SMILES	Gal4-VP16 FLuc	DT40 TDP1 no CPT	IL1B secr inh	ELG1 repair inh	RORgamma inh	TDP1 cell CPT
Cc1ccc(CNc2ncnc3[nH]ncc23)o1	.	-7%	.	.	.	-1%
CCCNC(=O)Cn1c(=O)c2cccn2c2cccnc21	.	-6%	.	.	.	-7%
Cc1ccc(NC(=O)c2ccc(CNS(=O)(=O)c3cccc(C(F)(F)F)c3)cc2)cc1	-4%	-8%	24	-17%	-19%	-4%
O=c1[nH]c(Cc2ccccn2)nc2scc(-c3ccc(Cl)cc3)c12	?	-19%	-15	?	5.6µM*	?
O=C(NC(c1ccc2ccccc2n1)c1cccs1)C1CCN(Cc2cccc(C(F)(F)F)c2)CC1 (stereo unspecified)	.	10µM*	-66*	.	.	7.3µM*
COc1ccc(NC(=S)Nc2ccc3nc(C)c(C)nc3c2)cc1	-3%	-25%	38	-6%	11µM*	-16%
O=C(NCCN1CCN(c2ccccc2)CC1)c1cccn2c(=O)c3ccccc3nc12	-12%	18µM*	-2	?	21%	?
O=C(c1ccco1)N1CCN(C(=O)C(c2ccccc2)c2ccccc2)CC1	-10%	-9%	20	0%	-17%	-3%
C[C@H](NC(=O)c1nc[nH]c1C(=O)NC1CCNCC1)C(=O)OCc1ccccc1	.	.	.	27%	.	.
COc1ccc(N2CCN(C(=O)c3nc(SC)ncc3Cl)CC2)cc1	.	?	.	.	.	-24%
CSc1nc(Cl)c(Br)c(Nc2c[nH]c(=O)[nH]c2=O)n1	.	?	13	.	.	?
COc1ccc(NC(=O)N(CCC(C)C)C(C)c2ccccn2)c(OC)c1 (stereo unspecified)	-5%	?	-11	-4%	0%	23µM*
O=C(N/N=C/c1ccc([N+](=O)[O-])o1)c1cc2c(ccc3ccccc32)o1	?	?	-13	16%	3%	10µM*
COc1ccccc1-c1noc(-c2ccccc2C(=O)NCC2CCCO2)n1 (stereo unspecified)	-8%	-11%	12	-1%	-11%	-25%
COc1ccccc1CNC(=O)CSc1ncc(C(=O)Nc2ccccc2)c(=O)n1C	.	15µM*	27	?	.	16µM*
O=C(NC1CCSc2ccccc21)c1cc([N+](=O)[O-])ccc1N1CCOCC1 (stereo unspecified)	.	?	-14	8%	.	-8%
NS(=O)(=O)c1ccc(N=Nc2nc3[nH]cnc(=S)c3[nH]2)cc1	.	6.3µM*	.	.	.	5µM*
COc1cc(/C=C/C(=O)N2CCN(CC(O)COc3ccccc3)CC2)cc(OC)c1OC (stereo unspecified)	0%	21µM*	-6	?	-12%	?
CCC(C)NC(=O)Cn1c(=O)n(CC2CCC(C(=O)NC)CC2)c(=O)c2sccc21 (stereo unspecified)	.	-10%	.	.	.	0%
O=C(NCCO)c1cn(C2CCN(Cc3c(F)cccc3Cl)CC2)nn1	.	5%	.	.	.	3%
Cc1cc(C)c2ccc(N)nc2c1O	.	18µM*	96	?	6%[0.365 µM]	23µM*
CCn1c2ccccc2c2cc(N=C3SC(CC(=O)Nc4ccccc4OC)C(=O)N3CCOC)ccc21 (stereo unspecified)	?	?	9	?	?	?
CC(=O)c1ccc(-c2cnc3c(NC=O)cc(-c4cnn(C)c4)cn23)cc1	.	23µM*	?	.	.	18µM*
COc1ccc(NC(=O)N2CCC3(CC2)CCN(C(=O)c2cc(C(F)(F)F)cc(C(F)(F)F)c2)CC3)cc1	29%	-28%	.	.	24%	0%
COc1ccc(/C=N/NC(=O)CCn2c3ccccc3c3ccccc32)cc1O	0%[0.365 µM]	1.6µM*	-6	-18%	29%	1.5µM*
COCCOC(=O)c1c(C)nc(SCC(=O)Nc2ccc(OC)cc2)c(C#N)c1-c1ccco1	-6%	?	-13	23µM*	-3%	-12%
Cc1nc(SCC(=O)OCc2ccccc2)c(C#N)c(-c2ccccc2)c1C(=O)Nc1ccccc1	-16%	?	24	?	-30%	?
